Hits are enriched below; roughly 1.1% of the tested compounds scored in any of these assays.
SRC3 inh: inhibitors of human steroid receptor coactivator 3 (SRC3). HEK293 GAL4-SRC3 luciferase reporter, luminescence. AID 588352. 360,000 compounds, 0.17% hits. inhibition, % at 3.6 µM. Q9Y6Q9;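 active means inhibition above a per-campaign cutoff, the mean of all compounds plus 3 SD, cut at about 60% in these data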;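 further: higher means less SRC3-driven luciferase light from the GAL4 reporter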
NR5A2 inv ag: inverse agonists of human LRH-1 (NR5A2); O00482; 360,000 compounds, 0.13% hits; inhibition, % at 3.6 µM; AID 602396; HEK293T StAR-luciferase reporter, LRH-1 transfected, 24 h;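 active means inhibition above the mean inhibition of all tested compounds plus 3 SD, cut at about 73% in these data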
Target sequence (O00482 whole entry, looked up): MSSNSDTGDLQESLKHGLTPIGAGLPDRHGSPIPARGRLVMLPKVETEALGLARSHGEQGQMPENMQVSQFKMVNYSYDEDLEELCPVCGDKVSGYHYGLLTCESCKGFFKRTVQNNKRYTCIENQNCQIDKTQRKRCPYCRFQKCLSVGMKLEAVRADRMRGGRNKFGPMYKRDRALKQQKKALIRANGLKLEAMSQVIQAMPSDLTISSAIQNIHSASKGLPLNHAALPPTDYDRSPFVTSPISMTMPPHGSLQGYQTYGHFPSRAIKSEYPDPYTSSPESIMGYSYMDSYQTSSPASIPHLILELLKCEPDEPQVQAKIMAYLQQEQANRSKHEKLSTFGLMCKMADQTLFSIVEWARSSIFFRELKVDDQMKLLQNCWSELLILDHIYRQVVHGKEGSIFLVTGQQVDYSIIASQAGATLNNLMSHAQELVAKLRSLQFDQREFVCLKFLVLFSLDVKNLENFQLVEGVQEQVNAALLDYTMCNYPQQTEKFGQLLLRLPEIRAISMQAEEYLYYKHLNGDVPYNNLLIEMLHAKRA
NR2F2 inh: blocks human COUP-TFII nuclear receptor | P24468 | HEK293T NGFI-A luciferase reporter, luminescence | inhibition, % at 8.6 µM | 370,000 compounds, 0.7% hits | AID 686940;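 active means inhibition above a per-plate cutoff, mean inhibition of test wells between control levels plus 3 SD, cut at about 38% in these data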;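 further: cells cotransfected with COUP-TFII expression vector driving the NGFI-A reporter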
NCOA1 inh: inhibitors of human steroid receptor coactivator 1 (SRC1) | 360,000 compounds, 0.12% hits | Q15788 | AID 588354 | HEK293 GAL4-SRC1 luciferase reporter, luminescence | inhibition, % at 3.6 µM;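 active means inhibition above the campaign mean plus 3 SD, with each screening campaign given its own cutoff, cut at about 60% in these data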
GalR3 antag: antagonists of human GalR3 | O60755 | HEK293 GalR3-CNG cAMP membrane potential fluorescence; galR3 body fused to GalR1 C-terminus | inhibition, % at 3 µM | 360,000 compounds, 0.44% hits | AID 651719;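 active means inhibition above the screen-wide average plus 3 SD, cut at about 13% in these data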;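 further: forskolin and galanin both at EC90 stimulate the cells; cAMP rise reported by CNG channel membrane potential dye signal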
SRC2 inh: inhibits human steroid receptor coactivator 2. Q15596. HEK293 GAL4-SRC2 luciferase reporter, luminescence. inhibition, % at 9 µM. 370,000 compounds, 0.17% hits. AID 651957;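 active means inhibition above the mean inhibition of all tested compounds plus 3 SD, set per campaign, cut at about 52% in these data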
VP16 Luc counter: inhibits VP16 reporter, flagging COUP-TFII antagonist hits; shares compounds with NR2F2 inh; HEK293 Gal4-VP16 luciferase reporter, luminescence; inhibition, % at 8.5 µM; 2,500 compounds, 25% hits; AID 687007; in the data active means inhibition above about 13%
COUP-TFII conf: confirmation of human COUP-TFII (NR2F2) inhibitors; shares compounds with NR2F2 inh; HEK293 NGFI-A luciferase reporter, luminescence; inhibition, % at 8.5 µM; 2,500 compounds, 45% hits; AID 687008;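 active means mean inhibition over three repeats above a set limit taken from the earlier primary screen, cut at about 38% in these data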
Hits are given with their value; i = inactive; nt = not tested or not shown.

SMILES | SRC3 inh | NR5A2 inv ag | NR2F2 inh | NCOA1 inh | GalR3 antag | SRC2 inh | VP16 Luc counter | COUP-TFII conf
C[C@@H]1CN([C@H](C)CO)C(=O)c2cc(NC(=O)Nc3ccc(F)cc3)ccc2O[C@@H](C)CCCCO[C@@H]1CN(C)C(=O)CCCN(C)C | nt | nt | i | nt | i | i | nt | nt
Cc1c(P(=S)(c2ccccc2)c2ccccc2)[n+]2ccccc2n1C/C=C/c1ccccc1 | i | i | 38 | i | i | i | i | i
Cc1nc(C)c(-c2ccc(SCC(=O)Nc3cccc(Cl)c3)nn2)s1 | i | i | 53.1 | i | i | i | i | i
COc1ccc(-c2coc3c(C(=O)NCC4CCOCC4)cccc23)c(C)c1 | i | i | 42.3 | i | i | i | i | i
COc1ccc2c(c1)C(CC(C)=O)N(c1ccc(-c3cccs3)cc1)C(c1ccsc1)=C2 (stereo not drawn) | nt | i | 46.7 | nt | i | i | i | i
C/C(=C\c1ccc(N)cc1)c1nc2ccccc2[nH]1 | i | i | i | i | i | i | nt | nt
O=C1CCC(CNc2ccccc2)N1c1ccccc1 (stereo not drawn) | nt | nt | i | nt | nt | nt | nt | nt
CC(=O)/C(N=Nc1ccc2c(c1)OCO2)=C(\C)O | i | i | i | i | i | i | nt | nt
CCC(C)(C)c1ccc(OCCCC[n+]2ccccc2)c(C(C)(C)CC)c1 | i | i | 54 | i | i | i | i | i
Cc1cc(=O)n(C)c2ccccc12 | i | i | i | i | i | i | nt | nt
Cc1c(/C(O)=C2/C(=O)C(=O)N(Cc3cccnc3)C2c2ccccn2)cnn1-c1ccccc1 (stereo not drawn) | 76.1 | i | 95.2 | 70.0 | i | 76.6 | i | i
Cc1c(C=O)c2ccccc2n1CCOc1ccccc1F | i | i | 45 | i | i | i | i | i
O=C(NCc1ccc(F)c(F)c1)c1cccc2c(-c3cccnc3)coc12 | i | i | i | i | i | i | nt | nt
C=C(C(=O)c1ccccc1)C(NC(C)(C)C)c1ccccc1 (stereo not drawn) | i | 73 | 80 | i | i | 60 | 67 | 92
Cc1ccc(-c2cnc(-c3ccncc3)o2)cc1 | i | i | i | i | i | i | nt | nt
N#Cc1cc2ccccc2nc1SCC(=O)Nc1ccc(S(=O)(=O)N2CCCC2)cc1 | i | i | 39 | i | i | i | i | i
O=C(c1cc2ccccc2o1)N1CCN(C/C=C/c2ccccc2)CC1 | i | i | 38.3 | i | i | i | i | i
O=C(Nc1ccn(Cc2ccccc2F)n1)c1ccc(COc2ccccc2Cl)cc1 | i | i | 61 | i | i | i | i | i
CC(=O)/C(N=Nc1ccc2c(c1)OCCO2)=C(\C)O | i | i | 68 | i | i | i | i | i
CC1Cc2ccccc2N1C(=O)CSc1nnc2n1C(C)(C)Cc1ccccc1-2 (stereo not drawn) | i | i | i | i | i | i | nt | nt
Nn1c(SCC(=O)Nc2ccccc2-c2ccccc2)nnc1-c1cc(-c2ccc(F)cc2)n[nH]1 | nt | nt | i | nt | nt | i | nt | nt
Cc1cccc(Nc2ncnc3ccc(Br)cc23)c1 | i | i | 44.9 | i | i | i | i | i
CN1C(=CC=C2C=C(I)C(=O)C(I)=C2)C(C)(C)c2ccccc21 | i | i | i | i | i | i | nt | nt
O=C(Nc1nc(-c2ccc(S(=O)(=O)N3CCCCCC3)cc2)cs1)c1cccs1 | i | i | 55.5 | i | i | i | i | i
Cc1nn(C(C)(C)C)c(C)c1/C=N/OC(=O)Nc1ccc(Cl)cc1 | 92.9 | 93.7 | 99.0 | 93.3 | i | 90.8 | 93.8 | 107.5
SMILES | SRC3 inh | NR5A2 inv ag | NR2F2 inh | NCOA1 inh | GalR3 antag | SRC2 inh | VP16 Luc counter | COUP-TFII conf
O=C(NCc1c(F)cccc1F)C1CCCN(c2ncccn2)C1 (stereo not drawn) | nt | nt | i | nt | nt | i | nt | nt
Cn1nc(CC(=O)Nc2ccc(N3CCN(C(=O)OC(C)(C)C)CC3)cc2)c2ccccc2c1=O | i | i | 53.2 | i | i | i | i | 64.4
CCc1nnc(N/N=C/c2c(C)[nH]c3ccccc23)n1N | i | i | 53 | i | i | i | i | i
CCc1c(C)nc2ncnn2c1Nc1ccc(C)cc1 | i | i | i | i | i | i | nt | nt
Cc1cccc(OCc2n(CC(=O)OC3CC(C)CCC3C(C)C)c3ccccc3[n+]2C)c1 (stereo not drawn) | i | i | nt | i | nt | nt | nt | nt
COc1cccc2c(=O)cc(C)n(CC(=O)Nc3cccc(C)c3)c12 | i | i | 47 | i | i | i | i | i
CC1CC(C)C(=NNC(N)=O)C(C(O)CC2CCC(=O)NC2=O)C1 (stereo not drawn) | 74 | 99 | 82 | 75 | i | 58 | i | i
CCn1c(SCC(=O)Nc2nc(-c3ccc(C)cc3)cs2)nnc1-c1ccccc1 | i | i | i | i | i | i | nt | nt
C/C(=N\NC(=O)c1ccccc1-n1cccc1)c1ccccn1 | i | i | i | i | i | i | nt | nt
Cc1ccc2[nH]cc(/C=C/c3cc[n+](C)cc3)c2c1 | i | i | 42.9 | i | i | i | i | i
O=C(NCc1ccccc1)c1cc(C2CCCN(S(=O)(=O)c3cccs3)C2)on1 (stereo not drawn) | i | i | i | i | i | i | nt | nt
COc1ccccc1N1CCN(C(=O)CSc2nnc3n2C(C)(C)Cc2ccccc2-3)CC1 | i | i | 63 | i | i | i | i | 45
CCCNC(=O)CSCc1nc(-c2ccc(SC)cc2)oc1C | i | i | i | i | i | i | nt | nt
COc1cccc2c1C(=O)c1c(O)c3c(c(O)c1C2=O)C[C@](O)(C(C)=O)C[C@H]3O[C@@H]1C[C@@H](N)[C@@H](O)[C@@H](C)O1 | i | 99 | 55 | i | i | i | 36 | 47
CN(C)S(=O)(=O)c1cccc(NC(=O)c2cccc(S(=O)(=O)N3CCc4ccccc43)c2)c1 | i | i | 42 | i | i | i | i | i
CC(=O)OCC(=O)C1(O)CCC2C3CCC4=CC(=O)CCC4(C)C3(F)C(O)CC21C (stereo not drawn) | i | i | i | i | i | i | nt | nt
COc1ccc(C(C)=O)cc1CSc1nnc(C)s1 | i | i | i | i | i | i | nt | nt
O=C(CCCN1C(=O)/C(=C/c2ccccc2Cl)SC1=S)NNC(=O)c1ccccc1 | i | i | 64 | i | i | 81 | 28 | 38
Cc1ccc2cccc(S(=O)(=O)N3CCCc4ccccc43)c2n1 | i | i | 39 | i | i | i | i | i
COC(=O)[C@]12C[C@H](CC(=O)N3CCOCC3)C(=O)N(CCc3ccc(OC)c(OC)c3)C1=C[C@H](C(C)C)O[C@@H]2C1CC1 | nt | nt | i | nt | nt | i | nt | nt
CC(C)(C)c1ccc(-n2ncc3c2CCCC3NC(=O)CCC2=NNC(=O)CC2)cc1 (stereo not drawn) | i | i | 39 | i | i | i | i | i
CCOC(=O)C1CCN(C(=O)CCc2c(C)nc3cc(-c4ccccc4)nn3c2C)CC1 | i | i | i | i | i | i | nt | nt
Cc1ccc(S(=O)(=O)N2CCCc3ccccc32)cc1 | i | i | i | i | i | i | nt | nt
Cc1cccc(Cn2c(NCCO)nc3c2c(=O)n(C)c(=O)n3C)c1 | i | i | 52 | i | i | i | i | i
COc1ccc(S(=O)(=O)Nc2cc(Sc3ncn[nH]3)c(O)c3ccccc23)cc1 | nt | nt | 67 | nt | i | 61 | 13 | i
